Test results taken from PubChem BioAssay (Tox21).
Where “and” joins values, the source holds several entries; their conditions need not be identical. Equal values may be shown once. Inconclusive results are not listed. Where a call stands in place of a potency, no number is given. A structure can be active in one record and inactive in another. Calls of active or inactive are those of the source. Unless noted, calls come from the whole dose curve; as a rule, active = well fitted curve in the direction sought with a large enough effect in the repeat runs; inconclusive = weak or mixed curves; inactive = no such curve, though single readings can be large; an effect the other way counts as inactive or inconclusive.

What was measured:
[1] = qHTS assay for small molecule agonists of the p53 signaling pathway (AID 651631; calls by dose curve; note: nearly all actives have a fitted effect of over 15% in size)
Procedure, shortened: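 We treat p53RE-bla HCT-116 cells with compounds for 16 h at 37 °C, add LiveBLAzer B/G FRET substrate for 2 h at room temperature, and measure fluorescence intensity.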

[2] = qHTS assay for small molecules that induce genotoxicity in human embryonic kidney cells expressing luciferase-tagged ATAD5 (AID 651632); note: nearly all actives have a fitted effect of over 15% in size; note: potency is the fitted concentration of half-maximal effect
Procedure, shortened: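 ATAD5-luc HEK293T, 2,000 cells/well; cpd or DMSO pin-transferred; 16 hr, 37C/5% CO2; Amplite 30 min RT; luminescence.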

[3] = qHTS assay for small molecule agonists of the p53 signaling pathway - cell viability (AID 651633; calls by dose curve;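 note: p53RE-bla HCT reporter cells with a stable beta-lactamase p53 reporter; series mostly up to about 83 µM; nearly all actives have a fitted effect of over 30% in size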)
Procedure, shortened: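 p53RE-bla cells were treated with compound for 16 hours at 37 C. Cytotoxicity was then measured as CellTiter-Glo luminescence after 30 min at room temperature.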

[4] = qHTS assay for small molecules that induce genotoxicity in human embryonic kidney cells expressing luciferase-tagged ATAD5 - cell viability (AID 651634; calls by dose curve; note: nearly all actives have a fitted effect of over 25% in size)
Procedure, shortened: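 Fluorescence from CellTiter-Fluor, reporting protease activity within live cells, served as the viability read-out. HEK293T cells carrying luciferase-tagged ATAD5 had been treated with compound for 15.5 hr at 37C.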

[5] = qHTS assay for small molecule disruptors of the mitochondrial membrane potential - cell viability (AID 720634; calls by dose curve;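 note: human HepG2 liver cancer cells; series mostly up to about 83 µM; nearly all actives have a fitted effect of over 20% in size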)
Procedure, shortened: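 Cells: HepG2, 2,000/well, attached overnight. Compound 1 hr, 37 C/5% CO2. +m-MPI dye, +CellTiter-Glo 30 min RT. Readout: luminescence (ATP).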

[6] = qHTS assay for small molecule disruptors of the mitochondrial membrane potential (AID 720635); note: potency is the fitted concentration of half-maximal effect
Procedure, shortened: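 HepG2 cells exposed to compound 1 hr at 37C, then Mito-MPS dye 30 min. Ratio read of aggregate (540/590 nm) versus monomer (490/535 nm) fluorescence.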

[7] = qHTS assay to test for compound auto fluorescence at 590 nm (red) in HepG2 cells (AID 720674)
Procedure, shortened: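 HepG2 cells, 2,000 per well in MEM with 10% FBS, attached overnight at 37 C, then got 23 nL compound or DMSO. After 1 hr at 37 C, 5% CO2, red fluorescence was read at 540/590 nm against Rose Bengal sodium as reference.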

[8] = qHTS assay to test for compound auto fluorescence at 535 nm (green) in HepG2 cells (AID 720675)
[9] = qHTS assay to test for compound auto fluorescence at 460 nm (blue) in HEK293 cells (AID 720678)
Procedure, shortened: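 Blue read-out at excitation 405 nm and emission 460 nm follows overnight compound exposure of HEK293 cells at 37C in 5% CO2. Activity is given as auto fluorescence equivalency to triamterene.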

[10] = qHTS assay to test for compound auto fluorescence at 590 nm (red) in HEK293 cells (AID 720679)
Procedure, shortened: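 Red channel, Ex/Em 540/590nm; signal expressed as equivalency to Rose Bengal sodium. HEK293, 2,000 cells/well, 10% dialyzed FBS; 23 nL compound pinned after 4-5 hr attachment; overnight 37C/5% CO2 before reading.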

In the case of `CC(C)CCCCCCOC(=O)c1ccccc1C(=O)OCCCCCCC(C)C`, the Potency [1] is reported as “inactive”, the Potency [2] is reported as “inactive” and the Potency [3] is reported as “inactive”. For the same compound, the Potency [4] was “inactive”, the Potency [5] was “inactive” and the Potency [6] was “inactive”. For the same compound, the outcome [7] was “inactive”, the outcome [8] was “inactive” and the outcome [9] was “inactive”.
With `CNC(=O)O/N=C/C(C)(C)S(C)=O` (centres undefined) the Potency [2] was “inactive”, the Potency [3] was “inactive” and the Potency [4] was “inactive”. The Potency [5] was “inactive”, the Potency [6] was “inactive” and the outcome [7] was “inactive”. For the same compound, the outcome [8] was “inactive”, the outcome [9] was “inactive” and the outcome [10] was “inactive”.
In the case of `CN1C(=O)CCS(=O)(=O)C1c1ccc(Cl)cc1` (centres undefined), the Potency [2] is reported as “inactive”, the Potency [4] is reported as “inactive” and the Potency [5] is reported as “inactive”. For the same compound, the Potency [6] was “inactive”, the outcome [7] was “inactive” and the outcome [8] was “inactive”. For the same compound, the outcome [9] was “inactive” and the outcome [10] was “inactive”.
With `c1ccc2c(c1)CCCC2` the Potency [1] was “inactive”, the Potency [2] was “inactive” and the Potency [3] was “inactive”. For the same compound, the Potency [4] was “inactive”, the Potency [5] was “inactive” and the outcome [7] was “inactive”. The outcome [8] was “inactive”, the outcome [9] was “inactive” and the outcome [10] was “inactive”.
For `O=C(O)c1cc(Oc2ccc(C(F)(F)F)cc2Cl)ccc1[N+](=O)[O-]`, the Potency [2] was “inactive”, the Potency [3] was “inactive” and the Potency [4] was “inactive”. For the same compound, the Potency [5] was “inactive”, the Potency [6] was “inactive” and the outcome [7] was “inactive”. The outcome [8] was “inactive”, the outcome [9] was “inactive” and the outcome [10] was “inactive”.
In the case of `Sc1ccccc1`, the Potency [2] is reported as “inactive”, the Potency [3] is reported as “inactive” and the Potency [4] is reported as “inactive”. The Potency [5] was “inactive”, the Potency [6] was “inactive” and the outcome [7] was “inactive”. The outcome [8] was “inactive”, the outcome [9] was “inactive” and the outcome [10] was “inactive”.
With `CN(C)C(=O)Cl` the Potency [2] was “inactive”, the Potency [3] was “inactive” and the Potency [4] was “inactive”. The Potency [5] was “inactive”, the Potency [6] was “inactive” and the outcome [7] was “inactive”. The outcome [8] was “inactive”, the outcome [9] was “inactive” and the outcome [10] was “inactive”.
With `OC[C@@H](O)[C@H]1O[C@@H]2O[C@H](C(Cl)(Cl)Cl)O[C@@H]2[C@H]1O` the Potency [2] was “inactive”, the Potency [4] was “inactive” and the Potency [5] was “inactive”. For the same compound, the Potency [6] was “inactive”, the outcome [7] was “inactive” and the outcome [8] was “inactive”. For the same compound, the outcome [9] was “inactive” and the outcome [10] was “inactive”.
For `Oc1c(Br)cc(Br)cc1Br`, the Potency [2] was “inactive”, the Potency [3] was “inactive” and the Potency [4] was “inactive”. For the same compound, the Potency [5] was “inactive”, the Potency [6] was 48.7 µM (active) and 54.5 µM (active) and the outcome [7] was “inactive”. The outcome [8] was “inactive”, the outcome [9] was “inactive” and the outcome [10] was “inactive”.
For `NNc1ccccc1`, the Potency [2] was “inactive”, the Potency [3] was “inactive” and the Potency [5] was “inactive”. For the same compound, the Potency [6] was “inactive”, the outcome [7] was “inactive” and the outcome [8] was “inactive”. The outcome [9] was “inactive” and the outcome [10] was “inactive”.
With `CN(C)NC(=O)CCC(=O)O` the Potency [1] was “inactive”, the Potency [3] was “inactive” and the Potency [5] was “inactive”. The Potency [6] was “inactive”, the outcome [7] was “inactive” and the outcome [8] was “inactive”. The outcome [9] was “inactive” and the outcome [10] was “inactive”.
With `Cc1cccc(N)c1` the Potency [2] was “inactive”, the Potency [3] was “inactive” and the Potency [4] was “inactive”. For the same compound, the Potency [5] was “inactive”, the Potency [6] was “inactive” and the outcome [7] was “inactive”. The outcome [8] was “inactive” and the outcome [9] was “inactive”.
With `COc1cc(-c2ccc(N)c(OC)c2)ccc1N` the Potency [1] was “inactive”, the Potency [2] was “inactive” and the Potency [3] was “inactive”. For the same compound, the Potency [5] was “inactive”, the outcome [7] was “inactive” and the outcome [8] was “inactive”. For the same compound, the outcome [9] was “inactive” and the outcome [10] was “inactive”.
With `CNc1cnn(-c2cccc(C(F)(F)F)c2)c(=O)c1Cl` the Potency [1] was “inactive”, the Potency [3] was “inactive” and the Potency [4] was “inactive”. The Potency [5] was “inactive”, the Potency [6] was “inactive” and the outcome [7] was “inactive”. For the same compound, the outcome [8] was “inactive”, the outcome [9] was “inactive” and the outcome [10] was “inactive”.
With `C[C@]12CC[C@H](O)CC1=CC[C@@H]1[C@@H]2CC[C@]2(C)C(=O)CC[C@@H]12` the Potency [2] was “inactive”, the Potency [3] was “inactive” and the Potency [4] was “inactive”. The Potency [5] was “inactive”, the outcome [7] was “inactive” and the outcome [8] was “inactive”. The outcome [9] was “inactive”.
In the case of `C=C(C)C(=O)OCC(CC)CCCC` (centres undefined), the Potency [1] is reported as “inactive”, the Potency [2] is reported as “inactive” and the Potency [3] is reported as “inactive”. For the same compound, the Potency [4] was “inactive”, the outcome [7] was “inactive” and the outcome [8] was “inactive”. For the same compound, the outcome [9] was “inactive”.
With `CCCCCCCCCCCCCCCCCC(=O)O` the Potency [4] was “inactive”, the Potency [5] was “inactive” and the Potency [6] was “inactive and 54.1 µM (active)”. For the same compound, the outcome [7] was “inactive”, the outcome [8] was “inactive” and the outcome [9] was “inactive”. For the same compound, the outcome [10] was “inactive”.
For `CC12CC1(C)C(=O)N(c1cc(Cl)cc(Cl)c1)C2=O` (centres undefined), the Potency [2] was “inactive”, the Potency [3] was “inactive” and the Potency [4] was “inactive”. For the same compound, the outcome [7] was “inactive”, the outcome [8] was “inactive” and the outcome [9] was “inactive”.
With `Nc1ccc(N)cc1` the Potency [2] was 29.8 µM (active), the Potency [3] was “inactive” and the Potency [4] was “inactive”. The Potency [5] was “inactive”, the Potency [6] was 841 nM (active) and 5.47 µM (active) and 3.86 µM (active) and the outcome [7] was “inactive”. For the same compound, the outcome [8] was “inactive” and the outcome [9] was “inactive”.
With `C[C@H]1C(=O)O[C@@H]2CCN3CC=C(COC(=O)[C@](C)(O)[C@]1(C)O)[C@H]23` the Potency [1] was “inactive”, the Potency [2] was “inactive” and the Potency [3] was “inactive”. For the same compound, the Potency [4] was “inactive”, the outcome [7] was “inactive” and the outcome [8] was “inactive”. For the same compound, the outcome [9] was “inactive”.
With `Oc1ccc(Cl)cc1` the Potency [1] was “inactive”, the Potency [3] was “inactive” and the Potency [4] was “inactive”. The outcome [7] was “inactive”, the outcome [8] was “inactive” and the outcome [9] was “inactive”. For the same compound, the outcome [10] was “inactive”.
With `OCCCCO` the Potency [1] was “inactive”, the Potency [3] was “inactive” and the Potency [4] was “inactive”. The Potency [5] was “inactive”, the Potency [6] was “inactive” and the outcome [7] was “inactive”. The outcome [8] was “inactive” and the outcome [9] was “inactive”.
For `O=C(O)Cc1ccccc1`, the Potency [2] was “inactive”, the Potency [3] was “inactive” and the Potency [4] was “inactive”. The Potency [5] was “inactive”, the Potency [6] was “inactive” and the outcome [7] was “inactive”. The outcome [8] was “inactive”, the outcome [9] was “inactive” and the outcome [10] was “inactive”.
In the case of `ClC(Cl)c1ccccc1`, the Potency [2] is reported as “inactive”, the Potency [3] is reported as “inactive” and the Potency [4] is reported as “inactive”. For the same compound, the Potency [5] was “inactive”, the Potency [6] was “inactive” and the outcome [7] was “inactive”. For the same compound, the outcome [8] was “inactive” and the outcome [9] was “inactive”.
For `CCNc1nc(Cl)nc(NC(C)C)n1`, the Potency [1] was “inactive”, the Potency [2] was “inactive” and the Potency [3] was “inactive”. The Potency [4] was “inactive”, the outcome [7] was “inactive” and the outcome [8] was “inactive”. For the same compound, the outcome [9] was “inactive”.
In the case of `CNC(=O)O/N=C/C(C)(C)SC`, the Potency [1] is reported as “inactive”, the Potency [2] is reported as “inactive” and the Potency [3] is reported as “inactive”. The Potency [4] was “inactive”, the Potency [5] was “inactive” and the outcome [7] was “inactive”. The outcome [8] was “inactive”, the outcome [9] was “inactive” and the outcome [10] was “inactive”.
With `CC(=O)/C=C/c1ccccc1` the Potency [2] was “inactive”, the Potency [3] was “inactive” and the Potency [4] was “inactive”. The Potency [5] was “inactive”, the Potency [6] was “inactive” and the outcome [7] was “inactive”. For the same compound, the outcome [8] was “inactive”, the outcome [9] was “inactive” and the outcome [10] was “inactive”.
For `O=P1(NCCCl)OCCCN1CCCl` (centres undefined), the Potency [2] was “inactive”, the Potency [4] was “inactive” and the Potency [5] was “inactive”. For the same compound, the Potency [6] was “inactive”, the outcome [7] was “inactive” and the outcome [8] was “inactive”. For the same compound, the outcome [9] was “inactive”.
For `C/C=C/c1ccc2c(c1)OCO2`, the Potency [1] was “inactive”, the Potency [3] was “inactive” and the Potency [4] was “inactive”. The Potency [5] was “inactive”, the Potency [6] was 62.3 µM (active) and the outcome [7] was “inactive”. The outcome [8] was “inactive”, the outcome [9] was “inactive” and the outcome [10] was “inactive”.
In the case of `C=CC(=O)OCC(CC)CCCC` (centres undefined), the Potency [1] is reported as “inactive”, the Potency [3] is reported as “inactive” and the Potency [5] is reported as “inactive”. The Potency [6] was “inactive”, the outcome [7] was “inactive” and the outcome [8] was “inactive”. For the same compound, the outcome [9] was “inactive” and the outcome [10] was “inactive”.
With `O=S(=O)(O)OOS(=O)(=O)O` the Potency [2] was “inactive”, the Potency [3] was “inactive” and the Potency [4] was “inactive”. The outcome [7] was “inactive”, the outcome [8] was “inactive” and the outcome [9] was “inactive”. The outcome [10] was “inactive”.
For `O=[N+]([O-])c1ccc(Cl)c(Cl)c1`, the Potency [2] was “inactive”, the Potency [3] was “inactive” and the Potency [4] was “inactive”. The Potency [5] was “inactive”, the Potency [6] was “inactive” and the outcome [7] was “inactive”. The outcome [8] was “inactive”, the outcome [9] was “inactive” and the outcome [10] was “inactive”.
